Source: article PMC4336329 (PLoS ONE, 2015)
Hit rate of the full screen: of about 310,000 compounds, about 14,000 (4.5%) showed an effect of 50% or more. Effects have a minus sign here. This is one part of a sample in which strong results are shown more often than they occur.

molecular target: human ether-à-go-go-related gene (hERG) potassium channel (human, UniProt Q12809); assay: primary screen, population patch clamp on CHO cells stably expressing hERG; higher = less effect of the substance
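Further: peak tail current of the secondary pulse compared with the same well before compound.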

Sequence of human ether-à-go-go-related gene (hERG) potassium channel (Q12809 whole entry, looked up): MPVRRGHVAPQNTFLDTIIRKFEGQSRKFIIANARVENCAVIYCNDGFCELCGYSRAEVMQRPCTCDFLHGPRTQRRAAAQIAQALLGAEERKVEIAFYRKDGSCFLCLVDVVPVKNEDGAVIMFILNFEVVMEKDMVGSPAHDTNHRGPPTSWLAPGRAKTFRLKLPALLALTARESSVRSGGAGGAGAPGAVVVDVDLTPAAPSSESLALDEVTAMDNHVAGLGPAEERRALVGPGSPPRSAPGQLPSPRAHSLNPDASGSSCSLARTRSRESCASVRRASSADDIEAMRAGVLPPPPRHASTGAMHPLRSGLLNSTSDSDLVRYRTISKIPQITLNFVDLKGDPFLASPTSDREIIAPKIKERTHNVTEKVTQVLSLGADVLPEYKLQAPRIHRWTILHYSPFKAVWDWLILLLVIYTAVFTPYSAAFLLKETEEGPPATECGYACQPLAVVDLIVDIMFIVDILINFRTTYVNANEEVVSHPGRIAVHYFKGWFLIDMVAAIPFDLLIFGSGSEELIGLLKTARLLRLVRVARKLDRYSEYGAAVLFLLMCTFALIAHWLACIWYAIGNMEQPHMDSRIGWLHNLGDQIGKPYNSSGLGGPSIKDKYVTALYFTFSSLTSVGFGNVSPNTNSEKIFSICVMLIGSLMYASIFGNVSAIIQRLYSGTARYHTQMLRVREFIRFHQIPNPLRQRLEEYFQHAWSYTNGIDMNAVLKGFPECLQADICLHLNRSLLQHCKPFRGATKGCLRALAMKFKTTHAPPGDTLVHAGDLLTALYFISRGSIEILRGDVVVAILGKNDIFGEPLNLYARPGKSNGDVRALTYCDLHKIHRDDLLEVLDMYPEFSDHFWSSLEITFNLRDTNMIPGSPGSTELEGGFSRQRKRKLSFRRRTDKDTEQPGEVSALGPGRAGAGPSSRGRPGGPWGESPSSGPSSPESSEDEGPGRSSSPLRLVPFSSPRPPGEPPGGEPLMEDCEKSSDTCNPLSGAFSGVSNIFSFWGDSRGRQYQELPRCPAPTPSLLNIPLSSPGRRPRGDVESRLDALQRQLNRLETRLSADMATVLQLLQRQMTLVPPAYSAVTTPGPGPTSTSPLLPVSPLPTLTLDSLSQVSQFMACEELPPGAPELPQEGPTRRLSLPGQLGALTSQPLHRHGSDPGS

Row | SMILES | hERG current change (%, negative = inhibition) at 10uM [%]
1 | COc1ccc(S(=O)(=O)N2CCC(C(=O)NCCC3=CCCCC3)CC2)cc1C | -56.2
2 | O=S(=O)(c1ccc(Oc2ccccc2)cc1)N1CCOCC1 | 0.463
3 | C#CC(C)(C)NC(=O)c1ccccc1OC | 1.69
4 | CCCCC(=O)Nc1ccc2c(c1)nc(CCNC(=O)c1ccco1)n2C | -11.1
5 | CCN1CCCC1Cn1cnc2c([nH]c3cc(OC)ccc32)c1=O (stereo not shown) | -63.8
6 | O=C(NCc1ccc2c(c1)OCO2)C1CCCN(C(=O)c2ccc(Cl)cc2)C1 (stereo not shown) | -34.4
7 | CC(=O)c1ccc(NC(=O)CO/N=C(\C)c2cccs2)cc1 | -8.22
8 | O=C(CSc1nc(-c2ccco2)cc(C(F)(F)F)n1)N1CCSCC1 | -19.9
9 | COc1ccc(C2(c3ccc(O)cc3O)CC(c3ccccc3Cl)NC(=S)N2)cc1 (stereo not shown) | -15
10 | C[C@H](NC(=O)N1CCn2c1nc1ccccc12)C(=O)NCc1ccc(F)cc1 | -29.6
11 | Cc1cccc(OCCC(=O)Nc2ccc(N3CCOCC3)cc2N2CCOCC2)c1 | -19.7
12 | CS(=O)(=O)N(CCc1ccccc1)CC(=O)NCc1ccco1 | -3.21
13 | CCCc1nc2oc3cc(OC)ccc3c(=O)c2c(=O)n1CCc1ccccc1 | -38.3
14 | O=C1c2ccccc2N2C(=O)c3ccccc3C2N1Cc1ccco1 (stereo not shown) | -27.4
15 | CN1CCN(C(=O)/C(=C/c2ccc(F)cc2)c2ccsc2)CC1.Cl | -70.1
16 | COc1ccc(CCN=c2c([N+](=O)[O-])nn(-c3cccc(C)c3)n2O)cc1OC | -34.1
17 | c1ccc(N2CCN(c3nnnn3-c3ccccc3)CC2)cc1 | -11.2
18 | COc1ccccc1NC(=O)CCCC(=O)OCC(F)(F)C(F)F | -1.37
19 | COCCCNC(=S)NCCNc1nc2cc(C)c(C)cc2cc1C#N | -2.23
20 | COc1c(C)cc(C(=O)C2CCCN(Cc3cccc(C)n3)C2)cc1C (stereo not shown) | -48.7
21 | CC(C)(C)c1ccc(OCC(O)CN2CCCC2)cc1.Cl (stereo not shown) | -35.7
22 | Cc1cccc(NC(=O)c2cccc(N3C(=O)C4C5CCC(C5)C4C3=O)c2)c1C (stereo not shown) | -7.75
23 | CCOC(=O)c1cnc(SCC(=O)Nc2nnc(CC)s2)nc1N | 8.46
24 | CCN1CCN(S(=O)(=O)c2ccc(Cl)c(C(=O)Nc3ccccc3N3CCCCC3)c2)CC1 | 12.8
25 | CC(OCC(O)CNCC1COc2ccccc2O1)c1ccc(Cl)cc1 (stereo not shown) | -22.7
